Screening data (PubChem)
Cardio protect: myocardial damage modulation in H9c2 cells; H9c2 cardiomyocytes, H2O2 injury protection, ATPLite, 2 h; protection from H2O2 cell death, % at 20 µM; 360,000 compounds, 0.63% hits; AID 588492;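 active means compounds giving at least 50% protection of heart cells from peroxide-induced death in the single-dose screen, raw or plate-pattern-corrected value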;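 further: 0% = DMSO wells with peroxide and 100% = DMSO wells without peroxide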
PHOSPHO1 block: inhibitors of human PHOSPHO1 phosphatase; inhibition, % at 13.3 µM; recombinant PHOSPHO1, absorbance phosphatase assay; Q8TCT1; AID 1565; 290,000 compounds, 1.1% hits; in the data active means inhibition above about 60%
Target sequence (Q8TCT1 whole entry, looked up): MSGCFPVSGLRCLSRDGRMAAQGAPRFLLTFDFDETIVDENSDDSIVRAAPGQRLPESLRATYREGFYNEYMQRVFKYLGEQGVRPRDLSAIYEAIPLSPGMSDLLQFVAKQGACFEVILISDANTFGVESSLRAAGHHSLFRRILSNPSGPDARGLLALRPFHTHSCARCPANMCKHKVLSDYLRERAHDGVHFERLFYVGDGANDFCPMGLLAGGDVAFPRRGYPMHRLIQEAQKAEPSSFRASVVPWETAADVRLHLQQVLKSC
Efflux pump inh: antifungal efflux pump inhibition, Nile Red retention; S. cerevisiae Candida pump triplex; inhibition, % at 10 µM; 330,000 compounds, 0.44% hits;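 active means plate passing quality check with inhibition over a set limit, or well fluorescence over plate mean plus 4 SD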;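 further: Nile Red retained in pooled yeast measured as flow cytometry median fluorescence; 0% = buffer negative control and 100% = Enniatin B positive control; higher means more Nile Red kept so more efflux inhibition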
KCC2 mod: modulates chloride dependent transport by human KCC2 | AID 1456 | KCC2 cells, thallium flux FluoZin-2 fluorescence | 190,000 compounds, 2.2% hits | Q9H2X9 | B-score of Tl+ flux slope (higher = more flux/activation; lower = inhibition) at 10 µM;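 active means thallium flux slope and its plate-corrected score both differing from the plate sample mean at a set confidence after two filtering rounds, in either direction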;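 further: slope of fluorescence scaled to starting intensity during 10 to 20 s after thallium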
Calb FLC: affects C. albicans growth with fluconazole. C. albicans CaCi-2 (fluconazole-resistant clinical isolate) + fluconazole, Alamar Blue growth, 48 h. growth inhibition, % (no concentration beside the values). 300,000 compounds, 0.57% hits;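 active means growth inhibition above about 58% in most replicates, limit read from the data, passing the limit was not always enough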;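 further: all wells also contain fluconazole at 8 µg/ml as a sub-toxic cotreatment; 0% = median of DMSO wells and 100% = median of geldanamycin control wells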
Yeast cmpd fluor: counter-screen for efflux pump inhibitors: compound fluorescence; 1,700 compounds, 4% hits; fluorescence ratio to DMSO, % at 10 µM; shares compounds with Efflux pump inh; S. cerevisiae AD/pABC3, flow cytometry;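 active means fluorescence ratio to DMSO above its plate's cutoff, the plate mean ratio plus 5 SD, cut at about 210% in these data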;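 further: unstained yeast with no Nile Red so the signal is compound autofluorescence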
CaMdr1 efflux inh: inhibitors of Candida albicans Mdr1 efflux pump. shares compounds with Efflux pump inh. S. cerevisiae AD/CaMDR1, Nile Red efflux, flow cytometry. inhibition, % at 10 µM. 1,700 compounds, 1% hits; in the data active means inhibition above about 26%;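 further: 0% = DMSO vehicle and 100% = reference inhibitor; higher means more Nile Red retained so more efflux inhibition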
Cdr2 pump inh: inhibitors of Candida albicans Cdr2 efflux pump | shares compounds with Efflux pump inh | S. cerevisiae AD/CaCDR2, Nile Red retention, flow cytometry | Nile Red retention ratio vs DMSO, % at 10 µM | 1,700 compounds, 4% hits | AID 588520; in the data active means Nile Red retention ratio vs DMSO above about 190%;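 further: higher ratio means more blocking of Cdr2 efflux of the dye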
CaCdr1 efflux inh: inhibitors of Candida albicans Cdr1 efflux pump. S. cerevisiae AD/CaCDR1, Nile Red efflux, flow cytometry. shares compounds with Efflux pump inh. inhibition, % at 10 µM. 1,700 compounds, 1% hits;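 active means inhibition above the screen-wide mean plus twice its standard deviation, cut at about 32% in these data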
The depositor's hits bear a star. Compounds with a hit are over-represented: about 3.3% of the library has one in this group of screens.

How did N=C(N)SCC1=CCS(=O)(=O)C1 do in these assays?
Cardio protect: -6; PHOSPHO1 block: 22; Efflux pump inh: 0.8*; KCC2 mod: 0.0078; Calb FLC: -16; Yeast cmpd fluor: 101; CaMdr1 efflux inh: 0; Cdr2 pump inh: 96; CaCdr1 efflux inh: 0

How did COC(=O)[C@H](CCSC)NC(=O)NCc1cccs1 do in these assays?
Cardio protect: 7; PHOSPHO1 block: -36; Efflux pump inh: 6.7*; Calb FLC: 3; Yeast cmpd fluor: 110; CaMdr1 efflux inh: 0; Cdr2 pump inh: 102; CaCdr1 efflux inh: 0

What do the screens show for `Cc1nc(C(=O)Nc2ccc(Cl)cc2Cl)nn1-c1cc(OC(C)C)c(Cl)cc1Cl`?
Cardio protect: -9; PHOSPHO1 block: -26; Efflux pump inh: 1.3*; KCC2 mod: 0.85; Calb FLC: 1; Yeast cmpd fluor: 113; CaMdr1 efflux inh: 0; Cdr2 pump inh: 105; CaCdr1 efflux inh: 0

What do the screens show for `CCn1c(/C=C/c2ccc(O)c(O)c2)nc2ccccc2c1=O`?
Cardio protect: 70*; PHOSPHO1 block: 19; Efflux pump inh: 1.0*; Calb FLC: 2; Yeast cmpd fluor: 144; CaMdr1 efflux inh: 2; Cdr2 pump inh: 105; CaCdr1 efflux inh: 2

Results for Cc1ccc(S(=O)(=O)/N=C(/NC(=S)Nc2ccccc2)c2ccccc2)cc1 ?
Cardio protect: -15; PHOSPHO1 block: 12; Efflux pump inh: 0; KCC2 mod: 7.2; Calb FLC: -50

Results for COC(=O)c1ccc(OCC(=O)N2CCCc3ccccc32)cc1 ?
Cardio protect: 1; PHOSPHO1 block: 16; Efflux pump inh: 2.8*; Calb FLC: 4; Yeast cmpd fluor: 105; CaMdr1 efflux inh: 0; Cdr2 pump inh: 94; CaCdr1 efflux inh: 0

Results for Cc1ccsc1C1CC(=O)Nc2ccccc2S1 (centres undefined) ?
Cardio protect: 2; PHOSPHO1 block: 43; Efflux pump inh: 0; KCC2 mod: -0.47; Calb FLC: 9; Yeast cmpd fluor: 94; CaMdr1 efflux inh: 0; Cdr2 pump inh: 102; CaCdr1 efflux inh: 0

How did Cc1cccc(C)c1-n1nnnc1C(c1ccnc2ccccc12)N1CCN(C/C=C/c2ccccc2)CC1 (centres undefined) do in these assays?
Cardio protect: -3

How did CC1=C(C(=O)Nc2ccccc2)C(c2ccco2)C(C#N)=C(SCC(=O)OC(C)C)N1 (centres undefined) do in these assays?
Cardio protect: 17; PHOSPHO1 block: 9; Efflux pump inh: 0; KCC2 mod: -2.9; Calb FLC: inconclusive

Results for COc1ccc(C(=O)Nc2cccc(C(=O)N3CCN(C)CC3)c2)cc1 ?
Cardio protect: -1; PHOSPHO1 block: -7; Efflux pump inh: 0; KCC2 mod: 0.2; Calb FLC: -2

Results for COc1cccc(/C=N\NC(C)=O)c1OC/C=C/c1ccccc1 ?
Cardio protect: 0; PHOSPHO1 block: 18; Efflux pump inh: 0; Calb FLC: 41

What do the screens show for `O=C(N/N=C/c1ccc(F)cc1)c1cc(-c2ccccn2)nc2ccccc12`?
Cardio protect: 1

What do the screens show for `COc1ccccc1C(=O)COC(=O)c1ccccc1OCC(=O)Nc1ccc(SC(F)F)cc1`?
Cardio protect: 27; PHOSPHO1 block: 10; Efflux pump inh: 11*; KCC2 mod: 1; Calb FLC: 18; Yeast cmpd fluor: 103; CaMdr1 efflux inh: 0; Cdr2 pump inh: 107; CaCdr1 efflux inh: 0

Results for COc1cc(N2CCCC2)c(OC)cc1/C=C1/NC(=S)NC1=O ?
Cardio protect: 5; PHOSPHO1 block: 16; Efflux pump inh: 0.5*; KCC2 mod: -2.7; Calb FLC: -9; Yeast cmpd fluor: 289*; CaMdr1 efflux inh: 0; Cdr2 pump inh: 120; CaCdr1 efflux inh: 0

How did COc1ccc(CNC(=S)Nc2cccc(OC)c2)cc1 do in these assays?
Cardio protect: -2; PHOSPHO1 block: 24; Efflux pump inh: 0; Calb FLC: -53

How did CCOC(=O)c1c(NC(=O)OC)sc2c1CCC2 do in these assays?
Cardio protect: 0; PHOSPHO1 block: 2; Efflux pump inh: 0; KCC2 mod: -1; Calb FLC: 2

Results for Cc1ccsc1-c1nc(C(N)=O)c2[nH]c(=O)n(-c3ccc(Cl)cc3)c2n1 ?
Cardio protect: 4; PHOSPHO1 block: 4; Efflux pump inh: 0; KCC2 mod: -0.041; Calb FLC: 7; Yeast cmpd fluor: 84; CaMdr1 efflux inh: 0; Cdr2 pump inh: 104; CaCdr1 efflux inh: 0

How did O=c1ccnc(Nc2ccc([N+](=O)[O-])cc2)[nH]1 do in these assays?
Cardio protect: 0; Efflux pump inh: 0; Calb FLC: 0

What do the screens show for `O=C(Cn1cncn1)NCc1cccc2ccccc12`?
Cardio protect: 3; PHOSPHO1 block: -9; Efflux pump inh: 0.9*; KCC2 mod: 0.67; Calb FLC: -15; Yeast cmpd fluor: 101; CaMdr1 efflux inh: 0; Cdr2 pump inh: 107; CaCdr1 efflux inh: 0

What do the screens show for `CCSc1cc(N2CCCC2)nc(-c2ccc(Cl)cc2)n1`?
Cardio protect: -8; Efflux pump inh: 0; Yeast cmpd fluor: 93; CaMdr1 efflux inh: 0; Cdr2 pump inh: 106; CaCdr1 efflux inh: 0

Results for COc1ccc(C(=O)O)cc1NC(=S)NC(=O)/C=C/c1ccc(C(C)C)cc1 ?
Cardio protect: -7; PHOSPHO1 block: 20; Efflux pump inh: 0; Calb FLC: -12

How did CCN(CC)c1ccc(/C=C2\CCC(/C=N/NC(=O)c3ccc(=O)n(C)c3)=C2N2CCOCC2)cc1 do in these assays?
Cardio protect: 14; PHOSPHO1 block: -10; Efflux pump inh: 1.0*; KCC2 mod: -1.6; Calb FLC: 8; Yeast cmpd fluor: 112; CaMdr1 efflux inh: 0; Cdr2 pump inh: 125; CaCdr1 efflux inh: 0

How did CCOC(=O)c1ccccc1NS(=O)(=O)c1ccccc1F do in these assays?
Cardio protect: -3; PHOSPHO1 block: -11; Efflux pump inh: 5.9*; KCC2 mod: 0.011; Calb FLC: -3; Yeast cmpd fluor: 100; CaMdr1 efflux inh: 0; Cdr2 pump inh: 89; CaCdr1 efflux inh: 0

Results for O=C(NCC1CCCO1)C1CCCN(S(=O)(=O)c2cccc(C(F)(F)F)c2)C1 (centres undefined) ?
Cardio protect: -5; PHOSPHO1 block: 23; Efflux pump inh: 1.3*; Calb FLC: -3; Yeast cmpd fluor: 96; CaMdr1 efflux inh: 0; Cdr2 pump inh: 102; CaCdr1 efflux inh: 0

How did CCCN=C1N(C)C[C@@H]2[C@@H]3C(=O)N(Cc4ccccc4)C(=O)[C@@H]3[C@](Cc3ccccc3)(C(=O)OC)N12 do in these assays?
Cardio protect: -1; Efflux pump inh: 0
